Source: PubChem
Shown are actives, neighbours in structure and some others; about 2.8% of the full set was active somewhere.
pCIP destab – p/CIP-EGFP fusion destabilizers, primary screen, fluorescence, F442A cells; Q05BA5; 16 h; decrease of EGFP signal, % at 10 µM; 290,000 tested, 0.01% active;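 active = EGFP signal decrease of at least 30% at 10 µM or well 3 SD below plate mean, unless failing retest; inactive = the rest, including hits failing retest or dose response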
AHR act – AHR activators, primary screen, cell-based, luminescence, luciferase reporter, human; Aryl hydrocarbon receptor (Homo sapiens), P35869; activation, % at 5 µM; 320,000 tested, 2.5% active; AID 2796, 2010; AHR-responsive luciferase reporter cells; in the data active = activation above about 47%;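 also: 0% = vehicle wells and 100% = reference agonist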
Target sequence (P35869 whole entry, looked up): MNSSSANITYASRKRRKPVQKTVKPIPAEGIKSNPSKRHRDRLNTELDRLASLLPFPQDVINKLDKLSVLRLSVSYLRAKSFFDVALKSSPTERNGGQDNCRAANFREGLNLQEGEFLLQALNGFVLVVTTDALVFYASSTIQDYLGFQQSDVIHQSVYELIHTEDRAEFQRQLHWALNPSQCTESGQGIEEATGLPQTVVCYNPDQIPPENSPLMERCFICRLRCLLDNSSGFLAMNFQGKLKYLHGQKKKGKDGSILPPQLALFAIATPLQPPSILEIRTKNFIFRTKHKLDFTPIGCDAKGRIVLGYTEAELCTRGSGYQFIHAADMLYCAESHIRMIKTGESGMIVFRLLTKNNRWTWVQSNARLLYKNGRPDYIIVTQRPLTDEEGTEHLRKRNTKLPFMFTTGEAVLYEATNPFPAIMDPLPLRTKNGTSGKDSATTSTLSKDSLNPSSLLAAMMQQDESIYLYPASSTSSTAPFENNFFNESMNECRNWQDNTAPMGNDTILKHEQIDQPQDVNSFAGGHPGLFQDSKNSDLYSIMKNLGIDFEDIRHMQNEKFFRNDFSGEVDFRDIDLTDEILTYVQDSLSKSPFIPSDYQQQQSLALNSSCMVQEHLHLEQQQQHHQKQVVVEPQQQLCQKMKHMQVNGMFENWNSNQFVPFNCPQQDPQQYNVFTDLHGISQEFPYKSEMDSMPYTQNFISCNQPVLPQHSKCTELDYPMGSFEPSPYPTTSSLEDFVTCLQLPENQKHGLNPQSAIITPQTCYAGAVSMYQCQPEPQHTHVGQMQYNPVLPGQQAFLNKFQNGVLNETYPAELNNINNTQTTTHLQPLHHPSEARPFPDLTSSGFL
Platelet DG rel – inhibitors of platelet dense granule secretion, primary screen, cell-based, MLPCN, human platelets. human platelet-rich plasma, SFLLRN dense granule ATP release, luminescence. inhibition, %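 (compounds screened at 7.5 µM in platelet-rich plasma)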. 300,000 tested, 0.22% active;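 active = mean replicate score, as percent of positive control, at or above 50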
PolyA inh – polyadenylation inhibitors in yeast reporter cells, primary screen, luminescence, S. cerevisiae; S. cerevisiae SKY197-pL101 polyadenylation reporter, beta-gal luminescence; efflux-impaired pdr1/pdr3 knockout yeast; score 100 = 6 SD above DMSO; activity score, % at 12 µM; AID 1875, 2009; 300,000 tested, 0.02% active;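 active = lowest replicate activity score at least 50, where 100 means six control SD above control mean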;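 also: yeast exposed to compound for 9 h at 30 °C; higher score means more reporter readthrough which indicates perturbed polyadenylation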
HIF act – HIF pathway transcriptional activators, primary screen, cell-based, U2OS HRE-luciferase, luminescence. U2OS HRE-luciferase reporter; normalized: DMSO 0%, desferrioxamine 100%. activation, % at 7.5 µM (by protocol). 300,000 tested, 0.32% active. AID 1910, 2009;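 active = mean activation of at least 10% of the iron chelator positive control signal, with at least half of replicates also reaching 10%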
* = called active by the depositor.

Results for O=C(N/N=C/c1cc(Br)ccc1OC(=O)c1ccc(Br)cc1)c1ccncc1 ?
pCIP destab: -8; AHR act: 15; Platelet DG rel: -1; PolyA inh: -23; HIF act: 19*

Results for COc1ccccc1NC(=O)c1sc2ncn(Cc3ccccc3C)c(=O)c2c1C ?
pCIP destab: -5; AHR act: 28; Platelet DG rel: -2; PolyA inh: 12; HIF act: 0

How did COc1cc(OC)cc(-c2nnc(Nc3nc4c(F)cccc4s3)o2)c1 do in these assays?
pCIP destab: -8; AHR act: 0; Platelet DG rel: 14; PolyA inh: -1; HIF act: 0

How did CC(/C=C/C(=O)c1ccc(C)cc1)=C\c1ccccc1 do in these assays?
pCIP destab: 5; AHR act: 64*; Platelet DG rel: 4; PolyA inh: -12; HIF act: 1

Results for CCOC(=O)c1c(C)oc2c1c(CN1CCN(C(=O)OCC)CC1)c(O)c1ccccc12 ?
pCIP destab: 6; AHR act: 50*; Platelet DG rel: -3; PolyA inh: -16; HIF act: 2

What do the screens show for `CSc1nc2sc(-c3ccccc3)cc2c(=O)n1N`?
pCIP destab: -14; AHR act: 7; Platelet DG rel: 115*; PolyA inh: -4; HIF act: 2

How did Cc1nnc(N/N=C/c2ccccc2C(F)(F)F)n1N do in these assays?
pCIP destab: -3; AHR act: 23; Platelet DG rel: -1; PolyA inh: 0; HIF act: 1

How did COc1ccc(OC)c(/C=N/Nc2cc(C)nc(N3CCOCC3)n2)c1 do in these assays?
pCIP destab: 0; AHR act: 68*; Platelet DG rel: -21; PolyA inh: 1; HIF act: 0

How did S=c1[nH]nc(-c2ccccc2)n1/N=C/c1cccs1 do in these assays?
pCIP destab: -8; AHR act: 37; Platelet DG rel: -4; PolyA inh: -10; HIF act: 0

Results for Cc1ccc(NS(=O)(=O)c2c(C)[nH]c(C)c2C(=O)N2CCCCC2)cc1Cl ?
pCIP destab: -3; AHR act: 8; Platelet DG rel: -11; PolyA inh: -7; HIF act: 0

Results for COc1ccc(N(CC(O)Cn2cnc3ccccc32)S(=O)(=O)c2ccc(C)cc2)cc1 (stereo unspecified) ?
pCIP destab: -11; AHR act: 3; Platelet DG rel: 2; PolyA inh: 4; HIF act: 0

How did Cc1ccc2nc(SCC(=O)NC(=O)NCc3ccco3)[nH]c2c1 do in these assays?
pCIP destab: -6; AHR act: 61*; Platelet DG rel: -1; PolyA inh: -11; HIF act: 0

How did CCCOc1ccc(-c2c(=O)n(O)c3ccccc3[n+]2[O-])cc1 do in these assays?
pCIP destab: 2; AHR act: 6; Platelet DG rel: 17; PolyA inh: -12; HIF act: 5

What do the screens show for `S=c1[nH]nc(-c2ccco2)n1/N=C/c1cccs1`?
pCIP destab: 7; AHR act: 2; Platelet DG rel: 9; PolyA inh: -18; HIF act: 58*

Results for Cc1ccc(CNc2ccc(N3CCOCC3)cc2)cc1 ?
pCIP destab: -9; AHR act: 14; Platelet DG rel: -2; PolyA inh: -3; HIF act: 2

Results for Cn1c(=N)n(CC(=O)c2ccc(Br)cc2)c2ccccc21 ?
AHR act: 55*; Platelet DG rel: -2; PolyA inh: -8; HIF act: 0

What do the screens show for `COc1ccc(C(=O)Nc2ccc(C)cn2)c(OC)c1`?
pCIP destab: -14; AHR act: 49*; Platelet DG rel: 25; PolyA inh: -9; HIF act: -3

Results for CC1=C(C(=O)Nc2ccccn2)C(c2cccnc2)n2nnnc2N1 (stereo unspecified) ?
pCIP destab: -4; AHR act: 1; Platelet DG rel: -1; PolyA inh: -8; HIF act: 0

Results for Cc1ccc(C)c(NCC(O)c2ccccc2)c1 (stereo unspecified) ?
pCIP destab: 11; AHR act: 52*; Platelet DG rel: 3; PolyA inh: -20; HIF act: -1

How did CS(=O)(=O)c1ccc2nc(NC(=O)CCS(=O)(=O)c3ccccc3)sc2c1 do in these assays?
pCIP destab: 6; AHR act: 3; Platelet DG rel: -20; PolyA inh: 12; HIF act: 0

Results for CCCCn1c(/C=C/c2ccco2)nc2ccccc21 ?
pCIP destab: -7; AHR act: 20; Platelet DG rel: 8; PolyA inh: -26; HIF act: -1

Results for Cc1cc(NCc2ccccn2)n2ncc(-c3ccccc3)c2n1 ?
pCIP destab: -11; AHR act: 74*; Platelet DG rel: -3; PolyA inh: -22; HIF act: 4

Results for COC(=O)/C=C/c1oc2ccccc2c1C ?
pCIP destab: -6; AHR act: -1; Platelet DG rel: 0; PolyA inh: -17; HIF act: 1

What do the screens show for `CS(=O)(=O)CCC(C(=O)Nc1ccc2c(c1)OCO2)N1Cc2ccccc2C1=O` (stereo unspecified)?
pCIP destab: 5; AHR act: 12; Platelet DG rel: -9; PolyA inh: -21; HIF act: 1

Results for COc1ccc(-c2csc(Nc3ccc(C)cn3)n2)cc1 ?
pCIP destab: -7; AHR act: 14; Platelet DG rel: 0; PolyA inh: 22; HIF act: 3

Results for Cc1ncsc1CCSc1n[nH]c(=O)n1-c1ccccc1 ?
pCIP destab: -15; AHR act: -3; Platelet DG rel: -17; PolyA inh: 9; HIF act: 0

How did COc1ccc2c(c1)C1=NN(/C(C)=C/C(C)=O)C(c3ccc(F)cc3)C1CC2 (stereo unspecified) do in these assays?
pCIP destab: -10; AHR act: 69*; Platelet DG rel: -10; PolyA inh: -11; HIF act: 2

How did O=C(Nc1ccc(N2CCOCC2)cc1)c1nc2ccccc2s1 do in these assays?
pCIP destab: 2; AHR act: 7; Platelet DG rel: 88*; PolyA inh: -5; HIF act: 2

Results for COc1cccc(NC(=O)CN(C)C(=O)c2ccccc2-c2nc3ccccc3s2)c1 ?
AHR act: 8; Platelet DG rel: -11; PolyA inh: -2; HIF act: 0

How did Cc1oc2c(c1C(=O)c1ccccc1)C(=O)C(=O)c1ccccc1-2 do in these assays?
pCIP destab: -11; AHR act: 64*; Platelet DG rel: -11; PolyA inh: -23; HIF act: -4

How did COC(=O)c1[nH]c2ccc(C)cc2c1NC(=O)C1=COCCO1 do in these assays?
pCIP destab: -16; AHR act: 68*; Platelet DG rel: 11; PolyA inh: 0; HIF act: 2

What do the screens show for `CC(=O)c1cccc(NCC(=O)N2CCN(S(=O)(=O)c3ccccc3)CC2)c1`?
AHR act: 2
